In PubChem BioAssay (NCI):
The panel holds about 83,000 compounds, 20% with a hit somewhere; the sample as a whole holds those more often.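 The endpoint reported here, percent growth, reads 100 for growth as untreated, 0 for no net growth and -100 for all cells dead.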 Activity calls are given as the source filed them. Rule for the calls: active = growth percent below 10; inactive = the rest.

Key:
Assay in all cases: NCI-60 one-dose screen, 48 h (100 = growth as untreated, 0 = no growth, -100 = all killed)
Details in all cases: 10 µM unless noted
SK-MEL-2 melanoma = tested on: SK-MEL-2 melanoma
EKVX NSCLC = tested on: EKVX NSCLC
SN12C renal = tested on: SN12C renal
UO-31 renal = tested on: UO-31 renal
TK-10 renal = tested on: TK-10 renal
ACHN renal = tested on: ACHN renal
CAKI-1 renal = tested on: CAKI-1 renal
A498 renal = tested on: A498 renal
CCRF-CEM leukemia = tested on: CCRF-CEM leukemia
MOLT-4 leukemia = tested on: MOLT-4 leukemia

Measured: growth

NS(=O)(=O)c1ccc(C(=O)NN2C(=O)c3ccccc3C2=O)cc1
inactive: SK-MEL-2 melanoma 116% | EKVX NSCLC 105% | SN12C renal 104% | UO-31 renal 89.9% | TK-10 renal 103% | ACHN renal 112% | CAKI-1 renal 94% | A498 renal 73.3% | CCRF-CEM leukemia 107% | MOLT-4 leukemia 107%

CN(C)CCCC1(c2ccc(F)cc2)OCc2cc(-c3csc4ccccc34)ccc21 (stereo not given)
inactive: SK-MEL-2 melanoma 62.6% | EKVX NSCLC 55.3% | SN12C renal 39.7% | TK-10 renal 62.1% | A498 renal 90.2%
active: UO-31 renal 2.29% | ACHN renal 0.407% | CAKI-1 renal 4.7% | CCRF-CEM leukemia -14.3% | MOLT-4 leukemia -15.6%

Cc1ccc(Cc2cnc(NC(=O)/C=C/c3ccc(C)o3)s2)cc1
inactive: SK-MEL-2 melanoma 53.8% | EKVX NSCLC 49.7% | SN12C renal 51.7% | UO-31 renal 48.5% | TK-10 renal 68% | ACHN renal 40.4% | CAKI-1 renal 36% | A498 renal 25.1% | CCRF-CEM leukemia 27.8% | MOLT-4 leukemia 37.6%

CC/C(=C(/c1ccc(O)cc1)c1ccc(OCCN2CCCCC2)cc1)c1ccc(OC)cc1
inactive: SK-MEL-2 melanoma 97.4% | EKVX NSCLC 87% | SN12C renal 91.1% | UO-31 renal 70% | TK-10 renal 86.6% | ACHN renal 91.3% | CAKI-1 renal 91.2% | A498 renal 83.2% | CCRF-CEM leukemia 42.1% | MOLT-4 leukemia 23%

O=c1cc(-c2ccccc2)nc(SCc2nc3cc(Cl)c(Cl)cc3[nH]2)[nH]1
inactive: SK-MEL-2 melanoma 91.3% | EKVX NSCLC 102% | SN12C renal 105% | UO-31 renal 81.7% | TK-10 renal 104% | ACHN renal 97.3% | CAKI-1 renal 93.3% | A498 renal 93.7% | CCRF-CEM leukemia 124% | MOLT-4 leukemia 95.5%

COC12C=C/C(=C(/C(=O)OCCSc3ccnn3C)C(=O)CCCCCCCCC3(OC)C=C/C(=C(/C(=O)OCCSc4ccnn4C)C(=O)CCCCCCCC1)O3)O2
active: EKVX NSCLC 9.41% | SN12C renal -4.94% | ACHN renal 4.65% | A498 renal -53.5% | MOLT-4 leukemia -0.956%
inactive: SK-MEL-2 melanoma 12.3% | UO-31 renal 14.8% | TK-10 renal 39.9% | CAKI-1 renal 26.6% | CCRF-CEM leukemia 11.1%

CC(C)c1ccc2c(c1)CC[C@H]1[C@](C)(C(=O)OCC#CCN3CCCC3)CCC[C@]21C
inactive: SK-MEL-2 melanoma 103% | EKVX NSCLC 74.8% | SN12C renal 71.5% | UO-31 renal 60.7% | TK-10 renal 98.6% | ACHN renal 86.2% | CAKI-1 renal 94.5% | A498 renal 105% | MOLT-4 leukemia 72.7%
active: CCRF-CEM leukemia 6.39%

O=C(Nc1nc(Cl)nc(Nc2ccc(N3CCOCC3=O)cc2)n1)c1ccc(Cl)s1
inactive: SK-MEL-2 melanoma 84% | EKVX NSCLC 102% | SN12C renal 92.1% | UO-31 renal 91.5% | TK-10 renal 120% | ACHN renal 95.7% | CAKI-1 renal 99.8% | A498 renal 85.7% | CCRF-CEM leukemia 80.9% | MOLT-4 leukemia 85.2%

Nc1cc(C(=O)O)cc(-n2c(O)c(C=C3N=c4ccccc4=N3)sc2=S)c1
inactive: SK-MEL-2 melanoma 101% | EKVX NSCLC 99.4% | SN12C renal 95.8% | UO-31 renal 69.5% | TK-10 renal 103% | ACHN renal 99% | CAKI-1 renal 86.8% | A498 renal 102% | CCRF-CEM leukemia 106% | MOLT-4 leukemia 103%

CC(=O)c1sc(-c2ccc(F)cc2)cc1O
inactive: SK-MEL-2 melanoma 107% | EKVX NSCLC 99.7% | SN12C renal 109% | UO-31 renal 88.5% | TK-10 renal 95.1% | ACHN renal 106% | CAKI-1 renal 93.3% | A498 renal 102% | CCRF-CEM leukemia 97.6% | MOLT-4 leukemia 93.4%

CC(=O)c1ccc(-n2cc(CN3CCN(c4cc5c(cc4F)c(=O)c(C(=O)O)cn5C4CC4)CC3)nn2)cc1
inactive: SK-MEL-2 melanoma 96.4% | EKVX NSCLC 88.5% | SN12C renal 103% | UO-31 renal 63.1% | TK-10 renal 103% | ACHN renal 96.7% | CAKI-1 renal 87.8% | A498 renal 76.7% | CCRF-CEM leukemia 111% | MOLT-4 leukemia 102%

CCOC(=O)c1ccc[nH]1
inactive: SK-MEL-2 melanoma 99.3% | EKVX NSCLC 97.1% | SN12C renal 105% | UO-31 renal 91.8% | TK-10 renal 98.3% | ACHN renal 90.4% | CAKI-1 renal 74.3% | A498 renal 101% | CCRF-CEM leukemia 92.1% | MOLT-4 leukemia 102%

Cc1nc(N/N=C/c2cn(-c3ccccc3)nc2-c2cc3ccccc3oc2=O)sc1N=Nc1ccccc1
inactive: SK-MEL-2 melanoma 93.7% | EKVX NSCLC 102% | SN12C renal 97.6% | UO-31 renal 70.7% | TK-10 renal 106% | ACHN renal 98% | CAKI-1 renal 69.7% | A498 renal 77% | CCRF-CEM leukemia 94.3% | MOLT-4 leukemia 85.1%

COC(=O)c1c(C)nc(C)c2c1C(=O)C=C(NCc1ccccc1)C2=O
inactive: SK-MEL-2 melanoma 72.8% | EKVX NSCLC 71.5% | SN12C renal 88.6% | UO-31 renal 74.2% | TK-10 renal 119% | ACHN renal 76% | CAKI-1 renal 81.5% | A498 renal 124% | CCRF-CEM leukemia 89.1% | MOLT-4 leukemia 75.9%

CCOC(=O)c1cn2ncnc(Oc3ccc(NC(=O)NC4CC4)c(Cl)c3)c2c1C
inactive: SK-MEL-2 melanoma 110% | EKVX NSCLC 89.8% | SN12C renal 79.9% | UO-31 renal 65.3% | TK-10 renal 113% | ACHN renal 96.4% | CAKI-1 renal 101% | CCRF-CEM leukemia 89.2% | MOLT-4 leukemia 88.8%
active: A498 renal -0.592%

COC1C(O)CC(OC2CC(OC3CC(O[C@@H]4C(=O)c5c(cc6cc(OC7CC(OC8CC(O)C(O)C(C)O8)C(O)C(C)O7)c(C)c(O)c6c5O)CC4[C@H](OC)C(=O)C(C)=O)OC(C)C3O)OC(C)C2O)OC1C (stereo not given in full)
active: SK-MEL-2 melanoma -41.9% | EKVX NSCLC 3.71% | SN12C renal 7.44% | UO-31 renal -27.7% | TK-10 renal -8.69% | ACHN renal 5.29% | A498 renal -44.1% | CCRF-CEM leukemia 4.37% | MOLT-4 leukemia -6.83%
inactive: CAKI-1 renal 16.9%

CCCCn1c(NC(C)=O)c(S(=O)(=O)c2ccccc2)c2nc3ccccc3nc21
inactive: SK-MEL-2 melanoma 121% | EKVX NSCLC 95.5% | SN12C renal 103% | UO-31 renal 92% | TK-10 renal 99.7% | ACHN renal 106% | CAKI-1 renal 104% | A498 renal 87.3% | CCRF-CEM leukemia 77.7% | MOLT-4 leukemia 82.5%

Cc1cc(O)c(=O)cc2c1C[C@H]1CC(C)(C)/C=C/C[C@]3(C)Oc4cc(=O)c(O)cc(C)c4C[C@H]3C[C@H](O)[C@@]1(C)O2
active: SK-MEL-2 melanoma -0.26% | EKVX NSCLC 1.96% | SN12C renal 0.888% | UO-31 renal -3.55% | ACHN renal 6.64% | CAKI-1 renal 0.0892% | CCRF-CEM leukemia 9.98% | MOLT-4 leukemia 7.8%
inactive: TK-10 renal 12.8% | A498 renal 12.3%

Cn1cc(-c2csc(-c3cn(C)c4ccccc34)n2)c2cnccc21
active: UO-31 renal -48.1% | ACHN renal -61.4% | CAKI-1 renal -6.15% | CCRF-CEM leukemia 0.781% | MOLT-4 leukemia 5.42%
inactive: SK-MEL-2 melanoma 107% | EKVX NSCLC 16.8% | SN12C renal 67.8% | TK-10 renal 66.7% | A498 renal 85.2%

Cc1nn(C)c2ncnc(N/N=C/c3cccc(O)c3O)c12
active: EKVX NSCLC 6.94% | SN12C renal 7.54% | UO-31 renal -13.4% | ACHN renal 4.41% | CAKI-1 renal 6.5% | CCRF-CEM leukemia -16.7% | MOLT-4 leukemia 3.79%
inactive: SK-MEL-2 melanoma 31.5% | TK-10 renal 28.7% | A498 renal 26.6%

O=C1C(Cl)=C(Nc2ccccc2)C(=O)c2ccccc21
active: SK-MEL-2 melanoma -65.9% | EKVX NSCLC -91.9% | SN12C renal -73.5% | UO-31 renal -42.5% | ACHN renal -86.5% | CAKI-1 renal -83.6% | CCRF-CEM leukemia -10.5% | MOLT-4 leukemia -20.1%
inactive: TK-10 renal 172% | A498 renal 46.9%

CCCOC(=O)Nc1nc2ccc(SCC)cc2s1
inactive: SK-MEL-2 melanoma 76.2% | EKVX NSCLC 94.3% | SN12C renal 89.6% | UO-31 renal 90.7% | TK-10 renal 84.9% | ACHN renal 107% | CAKI-1 renal 79.8% | A498 renal 70.7% | CCRF-CEM leukemia 72.1% | MOLT-4 leukemia 72.9%

CC(O)Cc1c[nH]c(=O)[nH]c1=O (stereo not given)
inactive: SK-MEL-2 melanoma 115% | EKVX NSCLC 106% | SN12C renal 110% | UO-31 renal 100% | TK-10 renal 123% | ACHN renal 97.9% | CAKI-1 renal 99.6% | A498 renal 87.8% | CCRF-CEM leukemia 122% | MOLT-4 leukemia 101%

CCN(CC)CCCC(Cc1ccccc1)Nc1c2ccc(Cl)cc2nc2ccc(OC)cc12 (stereo not given)
active: SK-MEL-2 melanoma 7.91% | UO-31 renal -39.6% | TK-10 renal -2.6% | ACHN renal -39.2% | CCRF-CEM leukemia -0.463% | MOLT-4 leukemia 4.64%
inactive: EKVX NSCLC 26.6% | SN12C renal 73.6% | CAKI-1 renal 32.6% | A498 renal 46.8%

C/C=C1/CN(CCCCC)CC[C@H]1C(=O)c1cc2ccccc2[nH]1
inactive: SK-MEL-2 melanoma 118% | EKVX NSCLC 94.1% | SN12C renal 86.1% | UO-31 renal 50.7% | TK-10 renal 120% | ACHN renal 96.1% | CAKI-1 renal 87.6% | A498 renal 88.9% | CCRF-CEM leukemia 96.8% | MOLT-4 leukemia 86.1%

O=C1OCC2=C1C(c1ccccc1)c1cc3c(cc1N2CCO)OCCO3 (stereo not given)
active: A498 renal -21.2%
inactive: SK-MEL-2 melanoma 57.3% | EKVX NSCLC 48.4% | SN12C renal 35.1% | UO-31 renal 68.4% | TK-10 renal 63.5% | ACHN renal 36.7% | CAKI-1 renal 51% | CCRF-CEM leukemia 10.5% | MOLT-4 leukemia 21.4%

CN(C)c1ccc(/C=N\NC(=O)c2ccc3nc(-c4ccc(Cl)cc4)[nH]c3c2)cc1
inactive: SK-MEL-2 melanoma 83.3% | EKVX NSCLC 73.2% | SN12C renal 41.2% | UO-31 renal 75.4% | TK-10 renal 94.4% | ACHN renal 35.7% | CAKI-1 renal 84.9% | A498 renal 72.9% | CCRF-CEM leukemia 21.4% | MOLT-4 leukemia 23.6%
